KinaseGlo FLuc: Kinase-Glo luciferase inhibition (counter-screen). Q27757. Kinase-Glo luciferase, ATP luminescence, 8 min. Potency, µM (highest dose often 38.3 µM), for the others: top-dose activity change, negative = inhibition, hits mostly inhibitors. 0.28% of 200,000 active. AID 1379; note: % is set by controls: 0 for no effect and ±100 for the full control effect; nearly all actives have a fitted effect of over 60% in size
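Luminescence was the read-out, taken after 8-minute incubation at ambient temperature. Luciferase turned over luciferin with 10 uM ATP in imidazole pH 7.2 buffer containing KCl, MgCl2, Tween 20 and BSA.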
NPC1 promoter act: activators of NPC1 promoter | 2.4% of 320,000 active | Potency, µM (series often up to 9.22 µM), inactives show at the top dose activation, usual class: activators | AID 485313 | Huh7 NPC1 promoter luciferase reporter, 24 h; note: % of control where 0% means no effect; nearly all actives have a fitted effect of over 60% in size
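Luminescence from an NPC1 promoter-driven luciferase reporter in stably transfected Huh7 cells was measured after 24 h compound treatment at 37 °C, followed by 10 min ambient incubation with luciferase detection reagent.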
FLuc modulator: firefly luciferase modulation, counter-screen for miR-21 project; purified FLuc, Km substrates, luminescence inhibition; Potency, µM (titrated, usually from 57.5 µM), for inactives: at the highest dose activity change, negative = inhibition, usual class: inhibitors; 6.9% of 360,000 active; AID 588342;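 note: plate controls were vehicle for no effect and reference inhibitor for full effect; nearly all actives have a fitted effect of over 55% in size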
Target sequence (P08659 whole entry, looked up): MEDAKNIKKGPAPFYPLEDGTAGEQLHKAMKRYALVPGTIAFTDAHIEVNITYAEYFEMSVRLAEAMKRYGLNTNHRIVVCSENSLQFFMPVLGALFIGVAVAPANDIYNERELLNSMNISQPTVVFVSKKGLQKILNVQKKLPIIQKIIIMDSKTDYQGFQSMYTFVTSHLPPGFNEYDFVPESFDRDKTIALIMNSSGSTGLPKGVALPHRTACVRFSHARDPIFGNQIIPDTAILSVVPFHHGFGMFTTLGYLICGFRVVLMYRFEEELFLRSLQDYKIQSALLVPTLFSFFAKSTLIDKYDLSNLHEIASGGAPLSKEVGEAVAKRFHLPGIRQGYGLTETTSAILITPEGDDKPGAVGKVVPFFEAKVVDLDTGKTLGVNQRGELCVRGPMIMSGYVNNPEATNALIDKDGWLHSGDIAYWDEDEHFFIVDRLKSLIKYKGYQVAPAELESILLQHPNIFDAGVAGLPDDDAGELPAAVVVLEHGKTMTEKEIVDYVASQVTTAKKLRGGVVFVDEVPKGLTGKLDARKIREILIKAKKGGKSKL
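Biochemical qHTS of compounds, final roughly 60 µM downward over six points, against 10 nM purified firefly luciferase using Km concentrations of substrates (10 uM D-luciferin, 10 uM ATP) in Tris acetate pH 7.5 buffer; luminescence output.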
Rab9 promoter act: activates the Rab9 promoter | 2.8% of 320,000 active | AID 485297 | Huh7 Rab9 promoter-luciferase reporter, luminescence, 24 h | Potency, µM (series often up to 9.22 µM), without a hit: at the highest dose activation, negative = inhibition, most hits filed as activators; note: % of control where 0% means no effect; nearly all actives have a fitted effect of over 60% in size
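Measured in stably transfected Huh7 cells bearing a Rab9 promoter–luciferase construct: 24 h compound treatment at 37 °C, followed by luminescence detection.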
SMN2 splice up: SMN2 splice variant enhancement | HEK293 SMN2-luciferase splicing reporter, luminescence, 30-36 h | Potency, µM (highest dose often 46.1 µM), for inactives: at the top dose activity change, positive = activation, usual class: activators | 2.8% of 210,000 active | AID 1458; note: % of control where 0% means no effect; nearly all actives have a fitted effect of over 55% in size
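HEK293 cells carry an SMN2 minigene-luciferase reporter in which exon 7 inclusion puts luciferase in frame. Cells were seeded at 2000 cells/well, attached for 10-12 hours, then exposed to compounds for 30-36 hours at 37C before ONE-Glo luminescence.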
ELG1 genotoxic: genotoxicity induction in ELG1-luciferase HEK293T cells. HEK293T ELG1-luciferase reporter, luminescence, 16 h. 1.3% of 330,000 active. Potency, µM (top dose mostly 46 µM), inactives show at the highest dose activity change, positive = activation, actives largely listed as activators; note: % of control where 0% means no effect; nearly all actives have a fitted effect of over 60% in size
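ELG1-luciferase HEK293T cells, 2,000/well; compound pinned in; 16 hr, 37 °C, 5% CO2; ONE-Glo, 30 min RT; luminescence on CCD imager.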
Starred values were filed as active, the others as inactive; [ ] = remark or other dose. The list is not random: actives were taken first. Their share in the collection is about 7.4%. Calls come from the whole dose curve; as a rule, active = well fitted curve in the direction sought with a large enough effect; inconclusive = small, poorly fitted or top-dose-only effect, or another doubt; inactive = no such curve, though single readings can be large; an effect the other way counts as inactive or inconclusive. Potency is the fitted concentration of half-maximal effect.

CC(=O)Nc1ccc(C(=O)COC(=O)C2CC2C)c(F)c1 (stereo not drawn) was read as NPC1 promoter act 1.4µM*, FLuc modulator 2.1µM*, Rab9 promoter act 1.4µM* and ELG1 genotoxic inconclusive.
`CN(CCC#N)C(=O)CSc1ncnc2sc(-c3ccccc3)cc12` gave KinaseGlo FLuc -2%, NPC1 promoter act 16%, FLuc modulator 11µM*, Rab9 promoter act 20%, SMN2 splice up -22% and ELG1 genotoxic -1%.
For COc1ccccc1S(=O)(=O)CC(O)COc1ccc(F)cc1Cl (stereo not drawn) the results were KinaseGlo FLuc -3%, NPC1 promoter act -2%, FLuc modulator 4%, Rab9 promoter act -1%, SMN2 splice up -14% and ELG1 genotoxic -5%.
For COCCNC(=O)/C(C#N)=C/c1ccc(C(=O)O)cc1 the results were KinaseGlo FLuc 1%, NPC1 promoter act -3%, FLuc modulator 3%, Rab9 promoter act 0%, SMN2 splice up -2% and ELG1 genotoxic -2%.
CCCCCC(=O)Nc1nc2ccccc2[nH]1 was read as KinaseGlo FLuc -3%, NPC1 promoter act inconclusive, FLuc modulator 13µM*, Rab9 promoter act inconclusive, SMN2 splice up 14µM* and ELG1 genotoxic inconclusive.
`CCOc1ccccc1Nc1ncnc2c1cnn2-c1ccc(C)cc1` gave FLuc modulator 15µM*.
`COc1ccc(CCNC(=O)Nc2ccc3c(c2)OCO3)cc1OC` gave KinaseGlo FLuc 2%, NPC1 promoter act 2%, FLuc modulator -14%, Rab9 promoter act 0% and ELG1 genotoxic 1%.
Screening CCn1c2ccc(Cl)cc2c2nc3ccccc3nc21 returned KinaseGlo FLuc -2%, NPC1 promoter act -5%, FLuc modulator inconclusive, Rab9 promoter act 7%, SMN2 splice up -11% and ELG1 genotoxic 0%.
Screening O=C(COC(=O)c1cc(S(=O)(=O)N2CCOCC2)c(Cl)cc1Cl)NCc1ccco1 returned ELG1 genotoxic 1%.
For CCCC(=O)NCc1nc2cccnc2n1Cc1ccc(F)cc1 the results were FLuc modulator 2%.
For COc1ccc(-c2csc(CCN3N=C(C)CC3=O)n2)cc1 the results were KinaseGlo FLuc -3%, NPC1 promoter act 0%, FLuc modulator inconclusive, Rab9 promoter act -1%, SMN2 splice up 8% and ELG1 genotoxic 13%.
For Fc1ccccc1/C=N/Nc1nc2ccccc2o1 the results were NPC1 promoter act 2.8µM*, FLuc modulator 3µM*, Rab9 promoter act 2.2µM* and ELG1 genotoxic inconclusive.
Cn1c(SCC(=O)Nc2ccc(N3CCOCC3)cc2)nnc1-c1ccccc1 was read as KinaseGlo FLuc 1%, NPC1 promoter act 2%, FLuc modulator 17µM*, Rab9 promoter act 4%, SMN2 splice up 41% and ELG1 genotoxic 8%.
For O=C(/C=C/Nc1ccccc1C(F)(F)F)c1ccco1 the results were KinaseGlo FLuc -21%, NPC1 promoter act 2µM*, FLuc modulator 1.2µM*, Rab9 promoter act 0.71µM*, SMN2 splice up 10µM* and ELG1 genotoxic 2.9µM*.
`O=S1(=O)CCN(OCc2ccc(Cl)cc2)CC1` gave KinaseGlo FLuc -1%, NPC1 promoter act 0%, FLuc modulator -2%, Rab9 promoter act -8%, SMN2 splice up -14% and ELG1 genotoxic 0%.
Screening COc1cccc(NC(=O)c2cc3cccc(OC)c3o/c2=N\O)c1 returned NPC1 promoter act 2.8µM*, FLuc modulator 0.54µM*, Rab9 promoter act 0.71µM* and ELG1 genotoxic inconclusive.
For CC(C)(C)N1C(=O)c2ccc(C(=O)Nc3nccs3)cc2C1=O the results were KinaseGlo FLuc -2%, NPC1 promoter act 3.5µM*, FLuc modulator 3.4µM*, Rab9 promoter act 2.8µM*, SMN2 splice up 16% and ELG1 genotoxic inconclusive.
Screening NC(=O)c1cc([N+](=O)[O-])ccc1NCc1cccc2ccccc12 returned NPC1 promoter act -3%, FLuc modulator -12%, Rab9 promoter act -3% and ELG1 genotoxic 4%.
c1ccc2c(N3CCOCC3)c3c(nc2c1)CCC3 was read as NPC1 promoter act -4%, FLuc modulator 1%, Rab9 promoter act -2% and ELG1 genotoxic -8%.
Screening CCOP(=O)(OCC)C(NC(=O)c1cccs1)c1ccccc1 (stereo not drawn) returned NPC1 promoter act -3%, FLuc modulator 1%, Rab9 promoter act 1% and ELG1 genotoxic 0%.
`COc1ccc([C@]23Cc4ccccc4C(O2)c2c(c4ccc(OC)cc4oc2=O)O3)cc1` gave NPC1 promoter act 19%[1.84 µM], FLuc modulator 3.1µM* and Rab9 promoter act 2%[1.84 µM].
Cc1ccc(Cn2ncc3c(NCCN(C)C)ncnc32)cc1 was read as NPC1 promoter act -4%, FLuc modulator 3%, Rab9 promoter act -2% and ELG1 genotoxic 1%.
`Cc1ccc2c(COC(=O)c3ccccc3F)cc(=O)oc2c1` gave NPC1 promoter act inconclusive, FLuc modulator 0.19µM*, Rab9 promoter act inconclusive and ELG1 genotoxic 2.1µM*.
For Cc1ccc(NC(=O)N2C(=O)C3(OCCO3)c3ccccc32)cc1 the results were KinaseGlo FLuc -4%, NPC1 promoter act 3.2µM*, FLuc modulator inconclusive, Rab9 promoter act 2µM*, SMN2 splice up inconclusive and ELG1 genotoxic inconclusive.
For O=C(Nc1ccc(N2CCCCC2)cc1)c1cccnc1 the results were KinaseGlo FLuc -1%, NPC1 promoter act inconclusive, FLuc modulator 21µM*, Rab9 promoter act inconclusive, SMN2 splice up 22µM* and ELG1 genotoxic 9.2µM*.
Brc1ccc(OCc2cn3ccccc3n2)cc1 was read as KinaseGlo FLuc -9%, NPC1 promoter act 1.6µM*, FLuc modulator 2.7µM*, Rab9 promoter act 0.63µM*, SMN2 splice up 10µM* and ELG1 genotoxic inconclusive.
`O=C1c2ccccc2NC(c2ccccc2Cl)N1N=C1CCCCCC1` (stereo not drawn) gave KinaseGlo FLuc -6%, NPC1 promoter act -2%, FLuc modulator 12µM*, Rab9 promoter act -1%, SMN2 splice up -7%[1.84 µM] and ELG1 genotoxic inconclusive.
Screening C/C(=N\Nc1nccnc1Cl)c1c(F)c(F)c(F)c(F)c1F returned KinaseGlo FLuc -1%, NPC1 promoter act 0%, FLuc modulator 0%, Rab9 promoter act 5%, SMN2 splice up -1% and ELG1 genotoxic 1%.
`CCc1ccc(NC(=O)C2CCN(S(=O)(=O)c3c(C)noc3/C=C/c3cccs3)CC2)cc1` gave FLuc modulator -3% and SMN2 splice up -3%.
CN1CCN(C(=O)c2ccc(-c3cccs3)s2)CC1 was read as NPC1 promoter act 1.8µM*, FLuc modulator 11µM*, Rab9 promoter act 2.2µM* and ELG1 genotoxic inconclusive.
Cc1ccccc1Nc1nc(N)nc(CSc2nc3ccccc3s2)n1 was read as KinaseGlo FLuc 0%, NPC1 promoter act -1%, FLuc modulator -17%, Rab9 promoter act -2%, SMN2 splice up -3% and ELG1 genotoxic 1%.

High-throughput results (PubChem BioAssay)
